The nature of assay [1]: qHTS assay for small molecule agonists of the p53 signaling pathway (AID 651631; calls by dose curve; further: nearly all actives have a fitted effect of over 15% in size). The method in brief: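 We treat p53RE-bla HCT-116 cells with compounds for 16 h at 37 °C, add LiveBLAzer B/G FRET substrate for 2 h at room temperature, and measure fluorescence intensity.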
In general terms: qHTS replaces the single test concentration by a dilution series.

Assay [2] is described as follows: qHTS assay for small molecules that induce genotoxicity in human embryonic kidney cells expressing luciferase-tagged ATAD5 (AID 651632). Further: nearly all actives have a fitted effect of over 15% in size. The method in brief: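 DMSO vehicle served as the control. HEK293T reporter cells, 16 hr at 37C, then 30 min Amplite at room temperature; ATAD5 induction is measured as luciferase activity.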
Assay [3] in a line: qHTS assay for small molecule agonists of the p53 signaling pathway - cell viability (AID 651633; calls by dose curve;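 further: p53RE-bla HCT reporter cells with a stable beta-lactamase p53 reporter; series mostly up to about 83 µM; nearly all actives have a fitted effect of over 30% in size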). The method in brief:
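p53RE-bla cells, seeded at 4,000 per well and rested 5 h at 37 C/5% CO2, received compounds in DMSO for 16 h at 37 C. CellTiter-Glo was then added, and luminescence was read after 30 min at room temperature to gauge cytotoxicity.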

Assay [4] is described as follows: qHTS assay for small molecules that induce genotoxicity in human embryonic kidney cells expressing luciferase-tagged ATAD5 - cell viability (AID 651634; calls by dose curve; further: nearly all actives have a fitted effect of over 25% in size). The method in brief:
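Here HEK293T cells with the ATAD5 luciferase reporter are incubated with test compounds for 15.5 hr, and cytotoxicity is then gauged by measuring protease activity in live cells using fluorescence.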

Assay [5] is described as follows: qHTS assay for small molecule disruptors of the mitochondrial membrane potential - cell viability (AID 720634; calls by dose curve;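 further: human HepG2 liver cancer cells; series mostly up to about 83 µM; nearly all actives have a fitted effect of over 20% in size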). The method in brief: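 Viability of HepG2 cells is scored from ATP content by luminescence; cells are exposed to compound for 1 hr at 37 C and 5% CO2, then dosed with m-MPI dye before the CellTiter-Glo reagent.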
Assay [6] is described as follows: qHTS assay for small molecule disruptors of the mitochondrial membrane potential (AID 720635). Further: potency means the concentration at half of the fitted maximal effect. The method in brief:
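HepG2 cells (2,000/well) attached overnight at 37C, then took compound for 1 hr at 37C, 5% CO2. Mito-MPS dye was added for 30 min; fluorescence was read at 490/535 nm (monomers) and 540/590 nm (aggregates).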

Assay [7] can be described thus: qHTS assay to test for compound auto fluorescence at 590 nm (red) in HepG2 cells (AID 720674). The method in brief: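 Compound auto-fluorescence is scored relative to Rose Bengal sodium, measured at 540/590 nm in live HepG2 cultures after 1 hr compound contact (37 C, 5% CO2).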
Assay [8] can be described thus: qHTS assay to test for compound auto fluorescence at 535 nm (green) in HepG2 cells (AID 720675).
Assay [9] is described as follows: qHTS assay to test for compound auto fluorescence at 460 nm (blue) in HEK293 cells (AID 720678). The method in brief: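 Cells were seeded and left to adhere for 4-5 hr at 37C. Compounds were then pin-transferred. After an overnight incubation at 37C under 5% CO2, intrinsic fluorescence at 405/460 nm was measured and referenced to triamterene.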
Assay [10] can be described thus: qHTS assay to test for compound auto fluorescence at 590 nm (red) in HEK293 cells (AID 720679). The method in brief:
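Each well held 2,000 HEK293 cells in medium containing 10% dialyzed FBS. Following 4-5 hr attachment at 37C, 23 nL test compound or DMSO was added; plates sat overnight, and red fluorescence (540/590nm) was recorded.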

Assay [11] can be described thus: qHTS assay to test for compound auto fluorescence at 535 nm (green) in HEK293 cells (AID 720680).
A short description of assay [12]: qHTS assay to test for compound auto fluorescence at 460 nm (blue) in HEK293 cell free culture (AID 720681). The method in brief: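 Test compounds were pinned into cell-free culture medium (DMEM with 10% FBS) and fluorescence was read directly at Ex/Em 405/460 nm. Signals were expressed as fluorescence equivalents of triamterene, with DMSO vehicle as control.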

The nature of assay [13]: qHTS assay to test for compound auto fluorescence at 535 nm (green) in HEK293 cell free culture (AID 720682). The method in brief: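 Green-channel intensity (Ex/Em 485/535 nm) was recorded from compound-treated wells containing only DMEM with 10% FBS. Fluorescein provided the equivalency standard.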
Assay [14] is described as follows: qHTS assay to test for compound auto fluorescence at 590 nm (red) in HEK293 cell free culture (AID 720683). The method in brief:
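Tox21 10K library compounds were pinned into cell-free DMEM with 10% FBS and fluorescence was read at excitation 540 nm. Activity is expressed as Rose Bengal sodium equivalency.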

The nature of assay [15]: qHTS assay to test for compound auto fluorescence at 590 nm (red) in HepG2 cell free culture (AID 720684). The method in brief: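 Readout: intrinsic compound fluorescence at 590 nm emission after 540 nm excitation, scaled to Rose Bengal sodium. Matrix was cell-free MEM with 10% FBS; DMSO vehicle wells served as control.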
Assay [16] in a line: qHTS assay to test for compound auto fluorescence at 460 nm (blue) in HepG2 cell free culture (AID 720685). The method in brief:
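Cell-free plates of MEM plus 10% FBS received 23 nL compound or DMSO vehicle; blue-channel (405/460 nm) intensity scored against triamterene as reference fluorophore.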

The nature of assay [17]: qHTS assay to test for compound auto fluorescence at 535 nm (green) in HepG2 cell free culture (AID 720686).
The nature of assay [18]: qHTS assay to test for compound auto fluorescence at 460 nm (blue) in HepG2 cells (AID 720687). The method in brief: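 Cells (2,000/well in MEM with 10% FBS) attached overnight at 37 C, then were exposed to compound or DMSO for 1 hr at 37 C, 5% CO2. Fluorescence read at Ex/Em 405/460 nm, expressed as triamterene-equivalent signal.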
Assay [19] deals with Glucocorticoid receptor (Homo sapiens) (UniProt P04150). Nature of the assay: qHTS assay to identify small molecule agonists of the glucocorticoid receptor (GR) signaling pathway (AID 720691; active means well fitted activation curve with a large enough effect in the signal ratio in the repeat runs, not every such curve was filed as active; the % refers to the signal ratio). The method in brief: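 Compounds in DMSO, alongside positive controls, were added to GR-bla HeLa reporter cells and incubated 18 h at 37 C; GRE-driven beta-lactamase was detected by fluorescence after 2 h with FRET substrate at room temperature.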

For assay [20] the target is unchanged. Description: qHTS assay to identify small molecule antagonists of the glucocorticoid receptor (GR) signaling pathway (AID 720692; active means well fitted inhibition curve with a large enough effect in the signal ratio in the repeat runs, not every such curve was filed as active; the % refers to the signal ratio). The method in brief:
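In a 1536-well cell format, compounds were added 4 h after seeding GR-bla HeLa cells, together with dexamethasone at 5 nM final; reporter activity was measured by FRET-substrate fluorescence following 18 h at 37 C.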

Results filed as inconclusive are left out. Active and inactive are the calls of the source. Unless noted, the call rests on the fitted dose curve; in most records, active means well fitted curve in the direction sought with a large enough effect in the repeat runs; inconclusive means weak or mixed curves; inactive means no such curve, though single readings can be large; an effect the other way counts as inactive or inconclusive.

Sequence of Glucocorticoid receptor (Homo sapiens) (P04150 whole entry, looked up): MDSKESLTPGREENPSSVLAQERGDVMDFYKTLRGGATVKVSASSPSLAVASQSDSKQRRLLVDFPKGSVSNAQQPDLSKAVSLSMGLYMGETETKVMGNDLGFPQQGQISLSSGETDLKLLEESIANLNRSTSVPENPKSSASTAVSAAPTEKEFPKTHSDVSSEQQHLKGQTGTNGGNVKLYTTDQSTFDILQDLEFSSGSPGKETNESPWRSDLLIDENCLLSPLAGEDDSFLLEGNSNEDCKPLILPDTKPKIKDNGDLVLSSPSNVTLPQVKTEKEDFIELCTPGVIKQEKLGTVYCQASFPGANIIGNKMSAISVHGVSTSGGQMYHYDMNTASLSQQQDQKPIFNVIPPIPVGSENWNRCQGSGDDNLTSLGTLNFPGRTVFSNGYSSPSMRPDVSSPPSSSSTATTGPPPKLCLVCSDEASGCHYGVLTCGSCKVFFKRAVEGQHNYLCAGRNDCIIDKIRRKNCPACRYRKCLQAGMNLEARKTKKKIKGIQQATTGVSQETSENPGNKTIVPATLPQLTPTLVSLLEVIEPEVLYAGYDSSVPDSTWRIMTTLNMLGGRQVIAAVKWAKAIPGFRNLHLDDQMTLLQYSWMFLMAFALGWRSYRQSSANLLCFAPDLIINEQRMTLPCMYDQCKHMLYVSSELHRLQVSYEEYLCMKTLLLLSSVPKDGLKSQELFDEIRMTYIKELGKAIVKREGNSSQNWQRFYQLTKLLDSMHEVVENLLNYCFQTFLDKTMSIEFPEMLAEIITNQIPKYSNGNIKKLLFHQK

Turning to `NC(=O)c1cn(Cc2c(F)cccc2F)nn1`, the compound was classed as inactive in assay [1], in assay [3], in assay [7], in assay [8], in assay [9] and in assay [10]. Moreover, the outcome in assay [11], in assay [12], in assay [13], in [14], in assay [15] and in assay [16] was inactive. For the same compound, the compound was called inactive in assay [17] and in assay [18]. In addition, the Potency result in assay [2], in [4], in [5] and in [6] was “inactive” each time.

As for `Cc1cccc(C)c1NC(=O)C(C)N` (configuration not stated), the compound was called inactive in assay [1], in assay [3], in assay [7], in assay [8], in [9] and in assay [10]. Moreover, the outcome in assay [11], in assay [12], in [13], in assay [14], in [15] and in [16] was inactive. Further, the outcome in [17] and in [18] was inactive. Further, the Potency entry in [2], in assay [4], in assay [5], in assay [6], in [19] and in assay [20] was “inactive” in each case.

On to `N=c1nc(N2CCCCC2)cc(N)n1O`, for which the compound was classed as inactive in [1], in assay [3], in assay [7], in assay [8], in [9] and in [10]. The compound was classed as inactive in [11], in assay [12], in [13], in assay [14], in assay [15] and in assay [16]. Further, the outcome in assay [17] and in [18] was inactive. Besides, the Potency entry in [2], in assay [4], in assay [5], in assay [6], in assay [19] and in assay [20] was “inactive” throughout.

Turning to `C[C@](N)(Cc1ccc(O)cc1)C(=O)O`, the result in assay [1], in assay [3], in assay [7], in assay [8], in [9] and in assay [10] was inactive. Further, the result in [11], in assay [12], in assay [13], in [14], in assay [15] and in assay [16] was inactive. In addition, the compound was called inactive in assay [17] and in assay [18]. The Potency entry in assay [2], in [4], in [5], in assay [6] and in assay [19] was “inactive” in each case.

As for `N[C@H]1CN(c2c(F)cc3c(=O)c(C(=O)O)cn(C4C[C@H]4F)c3c2Cl)CC12CC2` (some centres not stated), the outcome in [1], in assay [3], in assay [7], in [8], in assay [9] and in [10] was inactive. Also, the result in [11], in [12], in [13], in assay [14], in assay [15] and in assay [16] was inactive. Besides, the call in [17] and in assay [18] was inactive. Also, the Potency result in [2], in assay [4], in assay [5], in assay [6], in assay [19] and in assay [20] was “inactive” throughout.

For `OCCOc1ccc(OCCO)cc1`, the outcome in assay [1], in [3], in assay [7], in assay [8], in [9] and in assay [10] was inactive. For the same compound, the call in [11], in assay [12], in [13], in assay [14], in assay [15] and in [16] was inactive. The compound was classed as inactive in assay [17] and in assay [18]. In addition, the Potency result in assay [2], in assay [4], in [5], in assay [19] and in assay [20] was “inactive” in each case. The Potency in [6] is 1560 nM (active).

Consider `C=COCC1CCC(CO)CC1` (configuration not stated), for which the outcome in assay [1], in [3], in [7], in assay [8], in [9] and in assay [10] was inactive. Moreover, the compound was classed as inactive in assay [11], in [12], in assay [13], in [14], in assay [15] and in [16]. Besides, the outcome in assay [17] and in assay [18] was inactive. The Potency entry in [2], in assay [4], in [5], in assay [6], in [19] and in [20] was “inactive” in each case.

The values are drawn from PubChem BioAssay (Tox21).
